Screening results: PubChem BioAssay, several laboratories
ALR H2O2 inh – human ALR oxidase inhibition via reduced H2O2 | purified ALR, DTT oxidation, H2O2 HRP-luminol luminescence | inhibition, % (no concentration beside the values) | P55789 | actives 3.8% (n = 290,000);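 active = mean replicate inhibition above about 79%, with every replicate also reaching it, limit read from the data; inconclusive = only one of the two criteria met; inactive = mean below limit and not every replicate reaching it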
Target sequence (P55789 whole entry, looked up): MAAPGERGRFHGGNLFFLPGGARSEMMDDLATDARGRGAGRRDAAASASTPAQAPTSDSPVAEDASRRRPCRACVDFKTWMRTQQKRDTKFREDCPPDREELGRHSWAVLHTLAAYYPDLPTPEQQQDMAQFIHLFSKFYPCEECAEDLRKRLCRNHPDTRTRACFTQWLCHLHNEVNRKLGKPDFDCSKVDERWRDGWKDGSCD
VLA-4 inh – inhibition in a human VLA-4 binding assay | VLA-4 expressing cells, ligand binding flow cytometry | inhibition, % (about 7 µM as worked out from the volumes in the protocol) | actives 0.2% (n = 330,000); in the data active = inhibition above about 50%
Mot1-301 SUMO – SUMOylation pathway inhibition by Mot1-301 growth rescue. S. cerevisiae Mot1-301 growth rescue, ATP luminescence, 38.5C; percent above DMSO median, 100 means doubled. growth rescue, % at 18.8 µM. actives 1% (n = 320,000). AID 2716;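 active = every valid replicate shows activation above 250% relative to neutral control wells; inactive = the rest, any valid replicate at or below 250%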;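 also: OY570 slx delta 5 strain wells were the positive control but not used for scaling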
Efflux pump inh – blocks antifungal efflux pumps in multiplex yeast assay. AID 485275. inhibition, % at 10 µM. S. cerevisiae Candida pump triplex, Nile Red efflux. actives 0.44% (n = 330,000);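 active = plate passing quality check with inhibition over a set limit, or well fluorescence over plate mean plus 4 SD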;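 also: Nile Red retained in pooled yeast measured as flow cytometry median fluorescence; 0% = buffer negative control and 100% = Enniatin B positive control; higher means more Nile Red kept so more efflux inhibition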
AHR act – human AHR activation | P35869 | AHR-responsive luciferase reporter cells, luminescence | activation, % at 5 µM | actives 2.5% (n = 320,000) | AID 2796; in the data active = activation above about 47%;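 also: 0% = vehicle wells and 100% = reference agonist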
A1 inh – inhibitors of the anti-apoptotic protein A1, read as caspase activation; MEF A1-2A-BIM cells, Caspase-Glo 3/7 luminescence, 3 h; percent of clofoctol response, vehicle zero; caspase activation, % (test concentration not listed); actives 0.066% (n = 330,000); AID 2462;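 active = over half of replicate activation scores above 10%, or exactly half above 10 with the replicate mean above 10; inconclusive = replicate mean below 10 yet half the replicates above 10; inactive = over half of replicates below 10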
Mot1 SUMO dose – yeast SUMO pathway inhibition in dose response; 2,300 tested, under 10 active; AID 493004; S. cerevisiae Mot1-301 galactose growth, ATP luminescence, 24 h; -100 = growth of slx-deleted rescue strain; shares compounds with Mot1-301 SUMO; growth activity, percent, % at 42 µM;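 active = Signal drops as the depositor expects, and the fitted half-maximal dose is no more than ten times the top valid tested dose; inconclusive = Poor fit, or a flat curve whose signal drops by 30% to 70%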;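 also: more negative values mean stronger growth rescue toward the control strain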
An asterisk follows results filed as active; ? = inconclusive; / = no result given; + = active, no number; [ ] = dose if it differs, or a comment. An excerpt weighted towards active compounds, which were near 7.2% of everything screened.

SMILES	ALR H2O2 inh	VLA-4 inh	Mot1-301 SUMO	Efflux pump inh	AHR act	A1 inh	Mot1 SUMO dose
O=C(CN1C(=O)c2ccccc2S1(=O)=O)NCc1c(F)cccc1F	1	-3	256	0	-2	0	/
COc1cc(C(=O)Nc2sc3c(c2C(=O)O)CCC(C)C3)cc(OC)c1OC (centres undefined)	/	-17	438*	0	14	1	0
CCn1c(SCc2nc3ccccc3[nH]2)nnc1-c1cccnc1	0	-6	635*	0	10	0	0
O=C1CN(C(=O)COC(=O)c2cccc(S(=O)(=O)NCc3ccccc3)c2)c2ccccc2N1	-3	-7	554*	0	1	1	1
COc1ccc(/C=N/NC(=O)CCC(=O)Nc2ccccc2)cc1OC	-18	5	795*	0	37	0	1
COc1ccc2c(c1)[C@H]1[C@H](CO2)[C@H](c2ccccc2)[C@]2(C)C(=O)N[C@H](C)C(=O)N12	-5	16	0	0	0	1	/
Clc1ccc(-c2noc(CCCc3ccccc3)n2)cc1	-2	-11	-8	0	8	0	/
Cc1ccc(NC(=O)Cn2sc3nc(C)cc(C)c3c2=O)c(Cl)c1	-4	-6	559*	0	1	0	0
O=C1OC(c2ccccc2)=N/C1=C\N1CCCCC1	/	21	-4	0	37	0	/
O=[N+]([O-])c1ccc(N/N=C/c2cccc(O)c2)cc1	67	-8	484*	0	0	-1	-2
Cc1ccc(SCC(=O)O/N=C(\N)c2cccc([N+](=O)[O-])c2)cc1	2	3	+	-1	5	0	0
COc1ccc(OC)c(NS(=O)(=O)c2c(C)nc3sccn3c2=O)c1	-2	-20	-13	0	7	0	/
COc1cccc(NC(=O)CC(=O)c2ccc([N+](=O)[O-])cc2)c1	-6	-6	197	0	-3	-5	/
O=C1CSC2=NCN(c3ccc4c(c3)OCO4)CN12	2	-8	2	0	24	1	/
COc1ccc(OCC(O)CN2C(=O)NC(C)(C)C2=O)cc1 (centres undefined)	0	17	+	0	5	1	2
CCOC(=O)c1sc2ncnc(N3CCN(c4ccc(OC)cc4)CC3)c2c1C	13	4	623*	0	0	1	1
Cc1cc(=O)c(C(=O)O)cn1Nc1ccc(Cl)cc1	-4	13	+	0	4	0	0
CCCCCC(=O)N/N=C/c1cccs1	1	-6	-9	0	10	0	/
Cc1cccc(NC(=O)c2cccc(S(=O)(=O)N(C)c3ccccc3)c2)n1	/	4	/	0	3	/	/
Cc1ccc(-c2cc(C(=O)O)c3ccccc3n2)s1	23	-4	891*	0	/	-4	-1
CCCc1cc(=O)n2[nH]c(C)c(-c3ccccc3)c2n1	28	-2	5	0	1	2	/
CC(Nc1nc(N2CCCCC2)nc2ccccc12)c1ccccc1 (centres undefined)	-17	5	46	0	1	/	/
NS(=O)(=O)c1cccc(NC(=O)CSc2nnnn2-c2ccccc2)c1	-6	-2	375*	0	0	1	0
Cc1cccc(N2CCN(CCCNC(=O)c3ccc(NC(=O)C4=CSCCO4)cc3)CC2C)c1 (centres undefined)	43	6	445*	0	1	0	0
N#CC1=C(N)n2c(s/c(=C\c3ccco3)c2=O)=C(C#N)C1c1ccco1 (centres undefined)	46	-11	-4	0	14	0	/
S=c1[nH]ccn1-c1cccc(Cl)c1	11	16	479*	0	-1	2	-1
CCOC(=O)CSc1nc2ccccc2c(=O)n1CC(C)C	9	0	573*	0	2	0	0
c1ccc2[nH]c(CSc3nccs3)nc2c1	-25	-8	371*	0	10	0	0
